# Measurements as given in PubChem BioAssay.
# Values joined by “and” are separate entries in the source; they are usually repeats but may differ in a detail not shown here. Equal entries are not always repeated. Active and inactive are the calls of the source.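 Rule for the calls, unless noted: active = z-score of at least 1.8 in each of two replicates, scored against plate mean and spread of sample wells; inactive = the rest.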
# Legend:
# [1] = Wnt pathway potentiators raising nuclear beta-catenin – imaging, WNT3A-conditioned medium, mouse C2C12, NPC library, primary screen (AID 1117326; in the data active = nuclear beta-catenin stimulation mostly above about 4.2%, no sharp cut-off; inactive = mostly below about 10%); conditions: stronger effect = higher value
# [2] = stimulators of insulin release from INS-1E, primary screen, cell-based, 5 mM glucose, NPC library (AID 1117329;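 active = compound raises insulin release from rat beta cells at 5 mM glucose, no numeric limit stated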); conditions: rat INS-1E insulin secretion, at 10 µM, stronger effect = higher value
# [3] = growth inhibition of GSK3B-pretreated HCT116 cells – cell-based, CellTiter-Glo, 0.2 to 20 µM (AID 1117336;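 active = compounds lowering colon cancer cell viability after pretreatment blocking the GSK3B kinase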); conditions: HCT116 viability after GSK3B inhibitor, at 20 µM, stronger effect = higher value
# [4] = inhibition of endothelial tube formation, primary screen, imaging, VEGF stimulated, CD31 staining, tube area, NPC library (AID 1117340;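 active = compound that reduces growth-factor-driven endothelial tube area in a mixed cell culture, no cutoff stated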); conditions: VEGF-stimulated ADSC/ECFC co-culture, at 10 µM, stronger effect = higher value
# [5] = GLP1 release stimulators, primary, NCI-H716, NPC library (AID 1117341;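 active = compound raises GLP1 secretion from the human gut endocrine cells, with no numeric limit stated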); conditions: NCI-H716 cells, at 10 µM, stronger effect = higher value
# [6] = HCT116 colon cancer cell growth inhibition, primary screen, CellTiter-Glo luminescence, NPC library (AID 1117342;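 active = compounds that lower survival of HCT116 colon cancer cells in the luminescence readout, no numeric limit stated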); conditions: at 20 µM (top of the series)
# [7] = reduced SW480 viability measured with CellTiter-Glo, NPC library, primary (AID 1117343;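 active = compounds that lower viability of the colon cancer cells in the luminescence readout, with no numeric limit stated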); conditions: CellTiter-Glo luminescence; at 20 µM (top of the series)
# [8] = NPC library primary testing for decreased DLD-1 cell viability via CellTiter-Glo (AID 1117346;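 active = compounds that lower survival of DLD-1 colon cancer cells in the luminescence readout, no cutoff given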); conditions: DLD-1 viability, CellTiter-Glo luminescence; at 20 µM (top of the series)
# [9] = EMT-state selective cytotoxicity in co-culture – imaging, PC-3E GFP, TEM4-18 mCherry, primary screen (AID 1345086;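 active = compounds killing one labelled cell type while sparing the other, by normalised counts and ratio limits, not self-fluorescent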;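 for all read-outs here: cells exposed to compound for 72 h before imaging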;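 for red/green cell ratio (normalised): normalised mesenchymal count divided by normalised epithelial count so high means epithelial killing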); conditions: PC-3E GFP / TEM4-18 mCherry co-culture, imaging cell counts, at 1 µM; for red/green cell ratio (normalised): actives lie on both sides
# [10] = MELAS cybrid and Rieske KO viability enhancers – cell-based, MELAS cybrids, Rieske KO mouse fibroblasts, CellTiter-Glo, primary screen (AID 1508586;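 active = mean z-score across replicates of 1.96 or higher in either the MELAS or the Rieske mutant cell line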;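 note: z relative to plate mean and SD of compound and empty wells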); conditions: low glucose
# [11] = biological target: NAD(+) hydrolase SARM1 (Homo sapiens) (UniProt Q6SZW1); assay: blocking NAD cleavage by SARM1 SAM-TIR – cell lysate, NAD-Glo luminescence (AID 1508614;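 active = compound whose remaining NAD level is above about 45 nM, limit read from the data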;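 note: higher remaining NAD means stronger inhibition of SARM1 NADase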); conditions: SAM-TIR HEK293T lysate NADase, at 1 µM, stronger effect = higher value
# [12] = galactose survival enhancers in mitochondrial complex I cybrids – cell-based, galactose medium, ATP luminescence, primary screen (AID 1645843); conditions: complex I mutant cybrid cells, 72 h, stronger effect = higher value;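 note: positive z means more ATP and so rescue of galactose-driven cybrid death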
# [13] = P. berghei load reduction in hepatocytes – cell-based, HepG2, luciferase luminescence, HepG2 viability, primary screen (AID 624349; in the data active = parasite load remaining mostly below about 12%, no sharp cut-off; inactive = mostly above about 10%;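 note: 100% = mean of DMSO negative control wells on the same plate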); conditions: P. berghei liver stage in HepG2, luciferase luminescence, concentration not given here; parasite load remaining: stronger effect = lower value; viability: measured here: HepG2 viability without parasites
# [14] = viability loss with induced miR-34 in A549 – imaging, A549 dox-inducible miR-34, nuclei and caspase counts, primary screen (AID 1347080;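 active = compounds whose cell count with miR-34 switched on is under 0.7 times the count with it off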); conditions: A549 miR-34 inducible, Hoechst nuclei count, 48 h
# [15] = yeast 75Q aggregation reduction – 75Q-TubU reporter (AID 1593); conditions: Yeast 75Q polyglutamine aggregation reporter
# [16] = blockers of cytochrome c efflux from mitochondria – biochemical, purified mitochondria (AID 1603); conditions: stronger effect = lower value;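 note: mouse liver mitochondria challenged with calcium chloride; signal normalized to the plate average as 100%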
# [17] = polyglutamine aggregate formation blockers (AID 1604); conditions: polyglutamine-induced protein aggregation inhibition assay; stronger effect = higher value; tested at 2.5 µM
# [18] = test system: Aerobactin synthetase IucA (Klebsiella pneumoniae hvKP1); assay: IucA enzyme inhibition, primary screen, biochemical, Spectrum library (AID 1346200; call rule not given here;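 note: 100% = wells without compound and 0% = wells lacking enzyme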); conditions: malachite green pyrophosphate, A620, at 8 µM, stronger effect = lower value
# [19] = biological target: Mitogen-activated protein kinase 7 (Homo sapiens) (UniProt Q13164); assay: Gal4-ERK5 driven luciferase induction – cell-based, HTS, primary screen (AID 1508626;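 active = luciferase signal above three times the same-plate solvent-only control wells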;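 note: luciferase driven by Gal4-ERK5 fusion binding five Gal4 sites before minimal TATA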); conditions: HeLa Gal4-ERK5 transactivation, 18 h, at 5 µM, stronger effect = higher value
# [20] = measured here: epithelial PC-3E GFP cell survival
# [21] = measured here: mesenchymal TEM4-18 mCherry cell survival
# [22] = MELAS cybrid survival, CellTiter-Glo 48 h, stronger effect = higher value
# [23] = Rieske KO mouse fibroblast survival, CellTiter-Glo 72 h
# [24] = measured here: relative caspase fold change +Dox/-Dox
# [25] = measured here: total cells with miR-34 induction, stronger effect = lower value
# [26] = measured here: total cells without miR-34 induction
# Sequence of NAD(+) hydrolase SARM1 (Homo sapiens) (Q6SZW1 whole entry, looked up): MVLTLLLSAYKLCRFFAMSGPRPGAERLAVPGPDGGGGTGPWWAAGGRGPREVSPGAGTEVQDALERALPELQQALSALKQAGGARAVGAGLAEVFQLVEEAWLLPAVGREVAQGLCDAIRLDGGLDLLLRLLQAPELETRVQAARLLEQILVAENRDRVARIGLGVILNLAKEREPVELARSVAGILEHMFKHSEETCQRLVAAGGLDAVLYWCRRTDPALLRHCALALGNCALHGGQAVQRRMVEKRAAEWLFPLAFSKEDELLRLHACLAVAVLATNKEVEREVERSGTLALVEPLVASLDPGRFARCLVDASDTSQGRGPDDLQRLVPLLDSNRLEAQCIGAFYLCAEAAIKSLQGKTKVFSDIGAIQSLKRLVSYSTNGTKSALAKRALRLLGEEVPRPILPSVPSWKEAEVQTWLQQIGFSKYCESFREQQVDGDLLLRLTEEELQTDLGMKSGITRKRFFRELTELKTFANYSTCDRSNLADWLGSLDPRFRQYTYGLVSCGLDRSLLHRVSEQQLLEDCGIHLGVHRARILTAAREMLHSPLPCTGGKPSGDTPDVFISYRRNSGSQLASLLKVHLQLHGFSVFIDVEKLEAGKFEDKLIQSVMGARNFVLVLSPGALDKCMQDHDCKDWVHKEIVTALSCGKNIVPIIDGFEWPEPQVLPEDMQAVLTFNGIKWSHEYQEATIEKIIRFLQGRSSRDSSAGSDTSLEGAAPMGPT
# Sequence of Mitogen-activated protein kinase 7 (Homo sapiens) (Q13164 whole entry, looked up, the tested form may be a part): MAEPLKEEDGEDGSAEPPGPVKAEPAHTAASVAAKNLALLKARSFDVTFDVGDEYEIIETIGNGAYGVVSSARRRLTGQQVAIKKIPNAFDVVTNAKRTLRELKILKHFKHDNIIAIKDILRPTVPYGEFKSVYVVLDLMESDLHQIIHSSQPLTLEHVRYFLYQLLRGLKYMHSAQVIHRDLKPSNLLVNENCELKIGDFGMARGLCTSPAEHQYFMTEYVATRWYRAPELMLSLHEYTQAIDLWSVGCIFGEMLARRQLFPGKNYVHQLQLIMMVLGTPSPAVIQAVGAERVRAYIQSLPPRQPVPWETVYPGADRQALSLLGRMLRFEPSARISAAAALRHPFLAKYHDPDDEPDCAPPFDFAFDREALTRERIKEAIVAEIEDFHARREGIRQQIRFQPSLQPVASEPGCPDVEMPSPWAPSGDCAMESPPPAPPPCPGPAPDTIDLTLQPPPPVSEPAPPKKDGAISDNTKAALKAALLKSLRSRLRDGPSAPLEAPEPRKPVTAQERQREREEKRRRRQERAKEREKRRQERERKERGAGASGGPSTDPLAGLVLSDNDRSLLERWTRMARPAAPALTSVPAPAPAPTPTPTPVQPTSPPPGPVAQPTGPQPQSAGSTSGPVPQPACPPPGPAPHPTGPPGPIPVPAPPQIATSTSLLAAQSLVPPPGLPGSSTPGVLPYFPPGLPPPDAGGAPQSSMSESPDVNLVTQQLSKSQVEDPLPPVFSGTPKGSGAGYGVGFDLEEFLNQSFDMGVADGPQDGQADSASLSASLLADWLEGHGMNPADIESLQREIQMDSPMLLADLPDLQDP
compound,measurement,setting,value
CC[C@@H](CO)NC(=O)[C@@H]1C=C2c3cccc4c3c(cn4C)C[C@H]2N(C)C1,nuclear beta-catenin stimulation,[1]; at 10 µM,3.3% (inactive)
same,nuclear beta-catenin stimulation,"[1]; stimulation, at 2 µM",1.1%
same,insulin secretion stimulation,[2],2.6% (inactive)
same,viability decrease,[3],1% (inactive)
same,tube area decrease,[4],-1.8% (inactive)
same,GLP1 secretion stimulation,[5],0.1% (inactive)
same,inhibition of viability,[6],9.4% (inactive)
same,viability decrease (inhibition),[7],16% (inactive)
same,viability decrease (inhibition),[8],5.6% (inactive)
same,red/green cell ratio (normalised),[9],0.99 (inactive)
same,normalised cell number,[9]; [20],0.96
same,normalised cell number,[9]; [21],0.95
same,z-score,[10]; [22],-0.563 (inactive)
same,z-score,[10]; [23],-1.27
same,remaining NAD,[11],10 nM (inactive)
same,z-score,[12],0.19 (inactive) and -0.69 (inactive) and -0.15 (inactive)
O=C(O)C(Cl)Cl,parasite load remaining,[13],106% (inactive)
same,viability,[13],113%
same,nuclear beta-catenin stimulation,[1]; at 10 µM,1.9% (inactive)
same,nuclear beta-catenin stimulation,"[1]; stimulation, at 2 µM",0%
same,insulin secretion stimulation,[2],-1.6% (inactive)
same,viability decrease,[3],-4.8% (inactive)
same,tube area decrease,[4],-7.2% (inactive)
same,GLP1 secretion stimulation,[5],-2% (inactive)
same,inhibition of viability,[6],-9.3% (inactive)
same,viability decrease (inhibition),[7],38.4% (inactive)
same,viability decrease (inhibition),[8],8.5% (inactive)
same,fold change,[14]; stronger effect = lower value,1.04 (inactive)
same,fold change,"[14]; stronger effect = lower value, cell number ratio, induced over uninduced",0.958 (inactive)
same,fold change,[14]; [24],1.82 and 1.65
same,cell count,[14]; [25],10400 and 8960
same,cell count,[14]; [26],10100 and 9360
same,z-score,[12],0.605 (inactive) and 0.045 (inactive)
C[N+]1(CCC(C(N)=O)(c2ccccc2)c2ccccc2)CCCCC1,parasite load remaining,[13],104% (inactive)
same,viability,[13],70.3%
same,nuclear beta-catenin stimulation,[1]; at 10 µM,0.3% (inactive)
same,nuclear beta-catenin stimulation,"[1]; stimulation, at 2 µM",0.3%
same,insulin secretion stimulation,[2],0.55% (inactive)
same,viability decrease,[3],13.5% (inactive)
same,tube area decrease,[4],-8.4% (inactive)
same,GLP1 secretion stimulation,[5],1.2% (inactive)
same,inhibition of viability,[6],-21.6% (inactive)
same,viability decrease (inhibition),[7],-9.7% (inactive)
same,viability decrease (inhibition),[8],-24.2% (inactive)
same,fold change,[14]; stronger effect = lower value,0.846 (inactive)
same,fold change,[14]; [24],2.2
same,cell count,[14]; [25],8180
same,cell count,[14]; [26],9670
same,z-score,[12],0.675 (inactive)
O=C1C2CC=CCC2C(=O)N1SC(Cl)(Cl)Cl (centres undefined),nuclear beta-catenin stimulation,[1]; at 10 µM,14.9% (active)
same,nuclear beta-catenin stimulation,"[1]; stimulation, at 2 µM",44.5%
same,insulin secretion stimulation,[2],0.6% (inactive)
same,viability decrease,[3],98.9% (active)
same,tube area decrease,[4],108% (active)
same,GLP1 secretion stimulation,[5],0.3% (inactive)
same,inhibition of viability,[6],99.3% (active)
same,viability decrease (inhibition),[7],102% (active)
same,viability decrease (inhibition),[8],102% (active)
same,red/green cell ratio (normalised),"[9]; counts scaled to control wells, 1 = unselective",1.09 (inactive)
same,normalised cell number,[9]; [20],1.03
same,normalised cell number,[9]; [21],1.13
COc1ccc(C(=O)N2CCCC2=O)cc1,score,[15],0.89
same,cytochrome c release ratio,[16],0.98
same,inhibition of aggregation,[17],60.5%
same,parasite load remaining,[13],27.9% (inactive) and 46.2% (inactive)
same,viability,[13],90.5% and 108%
same,nuclear beta-catenin stimulation,[1]; at 10 µM,0.6% (inactive)
same,nuclear beta-catenin stimulation,"[1]; stimulation, at 2 µM",1.5%
same,insulin secretion stimulation,[2],-0.2% (inactive)
same,viability decrease,[3],-7.2% (inactive)
same,tube area decrease,[4],-6.9% (inactive)
same,GLP1 secretion stimulation,[5],-1% (inactive)
same,inhibition of viability,[6],-1% (inactive)
same,viability decrease (inhibition),[7],8.2% (inactive)
same,viability decrease (inhibition),[8],2.2% (inactive)
same,red/green cell ratio (normalised),[9],1.03 (inactive)
same,normalised cell number,[9]; [20],1.3
same,normalised cell number,[9]; [21],1.35
same,activity remaining,[18],112% (inactive)
same,z-score,[10]; [22],0.14 (inactive) and 0.301 (inactive) and -1.05 (inactive)
same,z-score,[10]; [23],1 and 0.247 and -0.762
same,remaining NAD,[11],10 nM (inactive)
same,luciferase signal,[19],60 AU (inactive)
same,z-score,[12],0.545 (inactive) and 0.9 (inactive) and 0.65 (inactive)
